Compound activity: PubChem, several laboratories
Insulin prom inh – TRM-6 insulin promoter activity inhibition. TRM-6 cells (human fetal islet line), insulin promoter-eGFP reporter, imaging; reporter expression induced with tamoxifen. hit rate 0.9% among 130,000. inhibition, % at 2 µM;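 active = inhibition above the mean plus 3 SD, with well images judged a real hit on visual review, cut at about 60% in these data, passing the limit was not always enough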
bCat KO growth – beta-catenin-lacking colon tumor cell growth suppression; HCT116 beta-catenin knockout viability, CellTiter-Glo, 60 h; hits give low values; viability, % at 10 µM; hit rate 1.5% among 140,000;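 active = viability at or under a set limit, the compound median less 4 SD, cut at about 6% in these data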;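 also: 0% = Hyamine 1622 control at 20 µM and 100% = untreated cell control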
ROMK mod – human ROMK K+ channel modulation, primary screen | Tet-inducible ROMK, thallium flux fluorescence; actives lie on both sides | B-score at 10 µM | hit rate 2% among 130,000 | AID 1918;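 active = signal ratio slope over the read window, or its plate-corrected B-score, at least 3 SD from the plate mean, either direction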;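 also: B-score of the F/F0 ratio slope over 7 to 12 s after thallium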
Target sequence (P48048 whole entry, looked up): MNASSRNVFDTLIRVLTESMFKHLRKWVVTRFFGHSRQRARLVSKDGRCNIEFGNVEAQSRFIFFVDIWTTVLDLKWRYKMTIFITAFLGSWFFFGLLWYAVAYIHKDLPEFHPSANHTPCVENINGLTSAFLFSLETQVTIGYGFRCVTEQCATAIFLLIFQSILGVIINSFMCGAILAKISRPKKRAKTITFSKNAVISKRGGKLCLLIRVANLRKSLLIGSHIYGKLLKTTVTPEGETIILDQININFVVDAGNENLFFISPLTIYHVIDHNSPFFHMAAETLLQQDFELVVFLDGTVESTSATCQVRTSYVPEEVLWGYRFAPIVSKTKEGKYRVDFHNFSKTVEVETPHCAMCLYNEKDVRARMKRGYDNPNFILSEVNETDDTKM
L major viab – reduces viability of Leishmania major promastigotes | resazurin fluorescence viability | inhibition, % at 10 µM | hit rate 9% among 200,000; in the data active = inhibition above about 50%;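 also: promastigotes grown with compound for 44 hours at 28 °C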
p97 ATPase inh – inhibitors of human p97 ATPase; P55072; recombinant p97 ATPase, Kinase-Glo ATP luminescence, 3 h; inhibition, % at 8 µM; hit rate 0.42% among 220,000; AID 1481; in the data active = inhibition above about 15%;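 also: 0% = DMSO vehicle and 100% = wells lacking enzyme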
PTEN del growth – growth suppressors of cells with PTEN tumor suppressor deletion; hit rate 1.2% among 140,000; HCT116 PTEN-null viability, CellTiter-Glo, 60 h; hits give low values; viability, % at 10 µM; AID 827;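 active = viability at or below a set limit, 4 SD under the median of all tested compounds, cut at about 3.7% in these data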;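 also: PTEN knockout HCT116 line with beta catenin targeted HCT116 as companion control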
An asterisk follows results filed as active; . = not tested or not shown. An excerpt weighted towards active compounds, which were near 10% of everything screened.

SMILES	Insulin prom inh	bCat KO growth	ROMK mod	L major viab	p97 ATPase inh	PTEN del growth
COc1ccc(-n2nnc3c(SCC(=O)Nc4ccccc4F)ncnc32)cc1	.	.	1.39	-5.6	6.1	.
O=C(/C=C/c1ccccc1)NC(=S)NNC(=O)Cc1cccs1	69.2	59.2	.	23.4	6.0	65.3
c1cncc(N=c2scc(-c3cccc4ccccc34)n2CCCn2ccnc2)c1	-30.8	59.4	-1.07	79.9*	2.9	58.2
Cc1sc2nc[nH]c(=S)c2c1-c1ccccc1	.	.	6.4*	8.6	-0.3	.
Cc1ccc(N2C(N)=C(C#N)C(c3ccsc3)C3=C2CC(C)(C)CC3=O)cc1 (centres undefined)	-65.7	74.7	.	72.5*	2.1	75.5
CCOC(=O)c1c(C)[nH]c(C(=O)COC(=O)/C=C/c2ccc(OCC#N)c(OC)c2)c1C	.	.	0.762	-5.6	-4.7	.
O=C(CSc1nnc(NC(=O)Cc2ccc(F)cc2)s1)NCc1ccco1	91.7*	.	0.31	-5.3	5.5	.
O=S(=O)(c1ccccc1)N1CCN(c2nnc(-c3ccccc3)c3ccccc23)CC1	.	.	.	.	-9.3	.
O=[N+]([O-])C(/C=C(/Cl)[N+](=O)[O-])=C(N1CCCCC1)N1CCCCC1	.	.	.	.	4.1	.
CNCC[C@H](Oc1cccc2ccccc12)c1cccs1	.	.	.	.	7.4	.
CC(C)C(C(=O)Nc1ccc2c(c1)OCCOCCOCCOCCO2)N1C(=O)c2ccccc2C1=O (centres undefined)	35.3	.	0.553	0.1	-1.3	.
CCN1CCN(CCNC(=O)C2CCCN(Cc3nc(-c4cccc(Cl)c4)oc3C)C2)CC1 (centres undefined)	.	37.5	.	94.1*	-8.4	38.2
CCn1c2ccccc2c(=O)c2ccccc21	28.6	.	0.507	21.2	1.7	.
O=C(O)CCCC(=O)Nc1ccc(Sc2ccc([N+](=O)[O-])cc2)cc1	9.7	83.0	.	-2.3	2.3	91.1
CC(=O)N1N=C2/C(=C/c3ccccc3)CCCC2C1c1ccccc1 (centres undefined)	-38.5	.	.	96.9*	1.8	.
Cc1cc(C)nc(SC2=CS(=O)(=O)c3ccccc32)n1	6.2	2.0*	0.561	20.0	-3.7	1.8*
Cc1ccsc1C(C(=O)NC(C)(C)C)N(C(=O)c1csnn1)c1ccccc1 (centres undefined)	-66.7	.	0.185	-0.1	4.7	.
O=C(CN(c1ccccc1)S(=O)(=O)c1ccccc1[N+](=O)[O-])NN=C1CCCCCCC1	.	90.3	0.102	-2.5	-2.1	94.5
COc1ccc(/C=N/N2CCOCC2)cc1Cn1cc([N+](=O)[O-])cn1	.	.	0.0835	.	5.2	.
C=CCn1c(C)cc(C2=NNC(=NCc3ccccc3)SC2)c1C	25.0	.	-0.728	48.5	6.5	.
CCOC(=O)C1CCN(C(=O)c2c(C)oc3c2C(=O)c2ccccc2C3=O)CC1	15.0	1.1*	0.0951	99.8*	6.1	0.7*
N=C(N)Cc1ccccc1Sc1ccccc1	15.4	78.1	-0.16	98.1*	0.7	71.7
CN(Cc1ccc(F)cc1)C(=O)c1cccc(OC2CCN(C3CCCC3)CC2)c1	.	.	0.333	92.9*	-0.6	.
CCOc1c(OC)ccc2c3c(c(=O)oc12)CCCC3	.	0.5*	0.652	4.1	3.5	1.1*
CCn1c(CCNC(=O)c2ccc(OC)cc2)nnc1SCc1ccc(Cl)cc1Cl	-29.6	92.4	.	91.1*	-2.0	79.2
SMILES	Insulin prom inh	bCat KO growth	ROMK mod	L major viab	p97 ATPase inh	PTEN del growth
COc1ccccc1NC(=O)CSc1c2c(nc3ccccc13)CCC2	48.3	76.4	0.549	35.6	2.2	72.8
COc1cc(Cl)nn(-c2ccccc2)c1=O	.	92.0	0.55	6.4	5.7	94.0
N#CC(c1cccc(C(F)(F)F)c1)(c1ncc(C(F)(F)F)cc1Cl)N1CCOCC1 (centres undefined)	17.8	51.8	.	96.1*	-3.4	48.0
CC1(C)SC(=S)N(/N=C/c2ccc(O)cc2)C1N(O)C(=O)Nc1ccc([N+](=O)[O-])cc1 (centres undefined)	2.3	63.1	.	7.9	1.7	64.9
O=C(NC(=S)N1CCN(Cc2ccc3c(c2)OCO3)CC1)c1cccc(Br)c1	-9.7	33.4	4.89*	5.6	2.0	25.7
Cc1cccc(NC(=S)NCC23C=CC(O2)C2C(=O)N(c4ccc(Cl)cc4)C(=O)C23)c1 (centres undefined)	0.0	77.8	.	52.8*	2.7	89.0
CCOC(=O)Cc1csc(NC(=O)c2cnc3scc(C)n3c2=O)n1	62.9	.	.	8.9	0.8	.
CC(C)NC(=O)c1ccc2c(=O)n(C3CCCC3)c(=S)[nH]c2c1	.	92.8	0.206	1.0	4.3	82.7
CCc1c(C)c(C#N)c2nc3ccccc3n2c1Cl	-153.3	4.0*	-1.5	100.5*	8.0	2.2*
CC(=O)Nc1ccc(-n2c(C)nc(=O)c(-c3ccccc3)c2C)cc1	7.1	79.9	-0.196	-7.0	2.6	91.7
COc1ccc(C(=O)CN2Cc3ccccc3C2=N)cc1	.	.	.	.	3.3	.
O=C(NCc1ccncc1)C(=O)NCC(c1ccccc1)c1ccccc1	25.6	92.2	.	57.5*	3.2	95.0
CC1(C)CC(=O)C2=C(C1)NC1=C(C(=O)c3ccccc31)C2c1ccc(Cl)cc1 (centres undefined)	.	32.7	0.197	59.7*	-2.9	14.1
CCOc1cc(S(=O)(=O)NC2CCCC2)ccc1Cl	0.0	100.2	.	15.3	-0.7	92.0
COC(=O)c1cc(C(=O)OC)cc(-n2c(C)cc(C(=O)CC#N)c2C)c1	.	91.8	.	95.4*	-1.9	110.2
Cc1onc(-c2ccccc2Cl)c1C(=O)Oc1cccc2cccnc12	-18.8	.	-0.343	28.0	-2.1	.
NC(=S)n1[nH]c(-c2ccc([N+](=O)[O-])cc2)c(N=Nc2ccc(Cl)cc2)c1=O	.	.	-0.303	97.2*	-0.9	.
COc1ccc(F)c(CN2CCC(CO)(Cc3cccc(C(F)(F)F)c3)CC2)c1	.	.	0.2	83.5*	-2.9	.
COC(=O)CCC(=O)Nc1cc(S(=O)(=O)Nc2ccc(Cl)cc2)ccc1N1CCOCC1	-103.3	91.6	0.217	-3.7	4.0	96.5
O=C(CN1CCOCC1)Nc1ccccc1Sc1ccccc1	28.6	80.7	-1.75	-1.1	-0.1	85.0
Cc1ccc(-c2cc3c(N=O)c4ccccc4c-3n[nH]2)cc1	-7.7	.	-1.12	40.5	-9.5	.
CC(NC(=O)OCc1ccccc1)C(=O)NCC(=O)NC(Cc1ccc(OC(C)(C)C)cc1)C(=O)OC(C)(C)C (centres undefined)	-6.9	87.6	.	52.7*	-6.2	84.7
Cn1c(=O)n(C)c2cc(NS(=O)(=O)c3ccc(C(C)(C)C)cc3)ccc21	.	.	-1.32	48.9	3.1	.
CC(C)c1ccc(C2NC(=S)NC3=C2C(=O)CC(C)(C)C3)cc1 (centres undefined)	.	71.2	.	30.5	3.8	89.5
COc1ccc(OC)c(/C=N/NC(=O)c2cc3c(OC)cccc3[nH]2)c1	.	.	-0.642	.	6.0	.
SMILES	Insulin prom inh	bCat KO growth	ROMK mod	L major viab	p97 ATPase inh	PTEN del growth
Cc1cc(/C=C(/C#N)c2cccc(F)c2)c(C)n1-c1cccnc1	.	69.0	.	99.4*	-1.3	60.4
CC1=CC(C)(C)Nc2ccc(OC(=O)CN3C(=O)c4ccccc4C3=O)cc21	.	1.4*	.	100.5*	0.1	1.5*
CCOC(=O)C1CCN(C(=O)c2ccco2)CC1	.	103.2	.	-4.9	-0.6	106.7
CCOC(=O)c1c(NC(=O)CSc2nc3cc(Cl)ccc3c(=O)n2Cc2ccco2)sc(C(=O)N(C)C)c1C	.	57.9	.	77.8*	3.9	10.6
COc1ccc(/C=C/C(=O)c2ccc(O)cc2)cc1CN1CCOCC1	10.0	14.2	.	97.7*	3.4	12.0
CCOc1ccc(-n2c(-c3ccc(Cl)cc3)c[n+]3c2SCC3)cc1	.	.	0.0307	100.2*	6.8	.
